# Screening results as filed in PubChem BioAssay.
# NPC1 promoter act – activators of NPC1 promoter. Huh7 NPC1 promoter luciferase reporter, 24 h. Potency, µM (highest dose often 9.22 µM), inactives show top-dose activation, usual class: activators. hit rate 2.4% among 320,000. AID 485313; further: % of control where 0% means no effect; nearly all actives have a fitted effect of over 60% in size
#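 Stably transfected Huh7 (NPC1 promoter→luciferase), 1500 cells/well in Opti-MEM + 10% FBS, 2 h settle, then compound 24 h at 37 °C. Luminescence after 10 min with Amplite reagent.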
# Rab9 promoter act – activators of Rab9 promoter; Huh7 Rab9 promoter-luciferase reporter, luminescence, 24 h; Potency, µM (highest dose often 9.22 µM), without a hit: at the highest dose activation, negative = inhibition, hits mostly activators; hit rate 2.8% among 320,000; AID 485297; further: % of control where 0% means no effect; nearly all actives have a fitted effect of over 60% in size
#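 Rab9 promoter-driven luciferase in stably transfected Huh7 cells; 1500 cells/well rested 2 h, exposed to compound in DMSO for 24 h at 37 °C, 5% CO2. Luminescence read 10 min after adding luciferase reagent at ambient temperature.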
# FLuc counter – inhibits or activates purified firefly luciferase, miR-21 counter-screen | P08659 | purified FLuc, Km substrates, luminescence inhibition | Potency, µM (series often up to 57.5 µM), without a hit: at the highest dose activity change, negative = inhibition, most hits filed as inhibitors | hit rate 6.9% among 360,000 | AID 588342;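 further: plate controls were vehicle for no effect and reference inhibitor for full effect; nearly all actives have a fitted effect of over 55% in size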
# Target sequence (P08659 whole entry, looked up): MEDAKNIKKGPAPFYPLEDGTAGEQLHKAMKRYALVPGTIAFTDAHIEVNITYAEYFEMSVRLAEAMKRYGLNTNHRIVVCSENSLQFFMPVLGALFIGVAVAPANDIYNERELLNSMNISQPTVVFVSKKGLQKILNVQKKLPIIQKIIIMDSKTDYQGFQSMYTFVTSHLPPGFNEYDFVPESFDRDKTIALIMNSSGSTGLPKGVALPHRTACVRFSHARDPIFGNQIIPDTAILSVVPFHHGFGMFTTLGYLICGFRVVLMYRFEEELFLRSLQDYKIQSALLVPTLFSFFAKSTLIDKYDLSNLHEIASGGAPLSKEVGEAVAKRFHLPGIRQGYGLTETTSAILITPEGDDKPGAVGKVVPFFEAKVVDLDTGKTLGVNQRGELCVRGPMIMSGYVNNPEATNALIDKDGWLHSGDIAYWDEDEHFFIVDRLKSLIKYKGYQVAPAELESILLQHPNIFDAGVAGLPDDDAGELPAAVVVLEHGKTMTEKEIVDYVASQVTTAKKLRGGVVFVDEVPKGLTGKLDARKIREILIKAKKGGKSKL
#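 Biochemical qHTS of compounds, final roughly 60 µM downward over six points, against 10 nM purified firefly luciferase using Km concentrations of substrates (10 uM D-luciferin, 10 uM ATP) in Tris acetate pH 7.5 buffer; luminescence output.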
# SMN2 splice enh – enhancers of SMN2 splice variant expression | Potency, µM (titrated, usually from 46.1 µM), inactives show at the highest dose activity change, positive = activation, actives largely listed as activators | hit rate 2.8% among 210,000 | HEK293 SMN2-luciferase splicing reporter, luminescence, 30-36 h; further: % of control where 0% means no effect; nearly all actives have a fitted effect of over 55% in size
#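 HEK293 cells carry an SMN2 minigene-luciferase reporter in which exon 7 inclusion puts luciferase in frame. Cells were seeded at 2000 cells/well, attached for 10-12 hours, then exposed to compounds for 30-36 hours at 37C before ONE-Glo luminescence.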
# ELG1 genotoxic – induces genotoxicity in HEK293T cells with luciferase-tagged ELG1. HEK293T ELG1-luciferase reporter, luminescence, 16 h. Potency, µM (top dose mostly 46 µM), inactives show at the top dose activity change, positive = activation, actives largely listed as activators. hit rate 1.3% among 330,000; further: % of control where 0% means no effect; nearly all actives have a fitted effect of over 60% in size
#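 16 hr compound incubation (37 °C, 5% CO2) of HEK293T cells carrying luciferase-tagged ELG1; luciferase then measured by ONE-Glo luminescence after 30 min at RT.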
# An asterisk follows results filed as active; ? = inconclusive; . = no result shown; [ ] = dose if it differs, or a comment. Compounds with a hit are over-represented: about 7.4% of the library has one in this group of screens. The call rests on the fitted dose curve; in most records, active means well fitted curve in the direction sought with a large enough effect; inconclusive means small, poorly fitted or top-dose-only effect, or another doubt; inactive means no such curve, though single readings can be large; an effect the other way counts as inactive or inconclusive. Potency means the concentration at half of the fitted maximal effect.
SMILES,NPC1 promoter act,Rab9 promoter act,FLuc counter,SMN2 splice enh,ELG1 genotoxic
Cc1ccc2nc(-c3ccc(N4C(=N)SC5CS(=O)(=O)CC54)cc3)sc2c1 (configuration not stated),?,2.8µM*,8.5µM*,.,?
Cc1nn(Cc2ccccc2Cl)c(C)c1NC(=O)c1cc(C(C)C)on1,.,.,-15%,?,.
CCN1CCN(C(c2ccc(SC)cc2)c2c(O)cc(C)n(CCOC)c2=O)CC1 (configuration not stated),.,.,-17%,.,.
CCCCC(=O)Nc1cnc(NC(=O)c2cccs2)cc1C,3.2µM*,2µM*,19µM*,.,?
N/C(=N\N=C\c1ccc2c(c1)OCO2)c1nonc1N,0.4µM*,0.32µM*,0.95µM*,3.5µM*,?
CC(C)OCCCn1c(=O)c2ccccc2n2c(-c3ccc(F)c(F)c3)nnc12,.,.,-6%,.,.
CCc1ccccc1Nc1cc(C(=O)NC2CCC(C)CC2)c2ccccc2n1 (configuration not stated),.,.,5%,10%,.
CCOc1ccc(CNC(=O)CN2N=C(c3ccccc3)CCC2=O)cc1OC,.,.,0%,.,.
Cc1ccc2oc(-c3cccc(NC(=S)NC(=O)/C=C/c4ccco4)c3)nc2c1,29%,?,15µM*,-29%,15%
Cn1cccc1/C=N/NC(=O)c1cccc(OC(F)(F)C(F)F)c1,17%,16%,21µM*,24%,12%
O=C(COC(=O)COc1ccccc1F)Nc1ccc(Cl)cn1,-2%,-2%,-8%,.,-2%
N#C/C(=C\c1ccc2c(c1)OCCO2)C(=O)Nc1ccc(C(=O)O)cc1,21%,15%[1.84 µM],0.34µM*,.,?
Cc1ccc(C)c(NC(=O)c2ccccc2O)c1,4%,?,17µM*,-3%,-12%
CN(C)c1ccc(/C=C2\C(=O)Nc3ccccc32)cc1,1.5µM*,3.7µM*,.,3.2µM*,.
COc1ccc2c(c1)C(=O)/C(=C/C=C/c1ccccc1)CC2,?,?,9.5µM*,11µM*,5%
O=C(c1ccncc1)N1N=C(c2ccc(Cl)cc2)CC1c1ccccc1O (configuration not stated),1%,24%,17µM*,.,?
S=C1NCN2CCN(CC2)CNC(=S)C(=S)NCN2CCN(CC2)CNC1=S,.,.,.,9%[9.22 µM],.
CCn1c(=O)c2sccc2n2c(CCCC(=O)N3CCN(c4cc(C)ccc4C)CC3)nnc12,.,.,1%,.,.
CCC(=O)Nc1cccc(NC(=O)c2ccccc2Cl)c1,-3%,-3%,-4%,-22%,-4%
CC(=O)Nc1cccc(C(=O)/C=C/c2ccco2)c1,?,21%,19µM*,2%,7%
CC[n+]1ccc(/C=C/c2ccc(N(C)C)cc2)c2ccccc21,-38%,-61%,24µM*,.,-7%
CC1CCCN(C(=O)Cn2c(=O)n(CC3CCC(C(=O)NC(C)C)CC3)c(=O)c3sccc32)C1 (configuration not stated),.,.,0%,.,.
CCc1ccc(NC(=O)c2cnc3scc(C)n3c2=O)cc1,?,4.5µM*,?,8.9µM*,18µM*
O=C(c1ccc2c(c1)N(Cc1ccc(F)cc1)C(=O)c1ccccc1S2(=O)=O)N1CCC(Cc2ccccc2)CC1,.,.,-1%,-18%,.
O=C(NCCN1CCc2ccccc2C1)Nc1ccc(F)cc1,2%,-1%,3%,-4%,-3%
SMILES,NPC1 promoter act,Rab9 promoter act,FLuc counter,SMN2 splice enh,ELG1 genotoxic
Cc1ccc(NC(=S)c2nc3ccccc3[nH]2)cc1,4µM*,0.63µM*,0.67µM*,28µM*,?
O=C(Nc1ccccc1F)c1ccc(CSc2ncccn2)cc1,3.5µM*,3.5µM*,?,?,?
COC(=O)c1ccc(CSc2nc3ccccc3[nH]2)o1,27%,?,?,-1%,3%
O=C1CC(c2cccs2)Sc2nc3ccccc3n21 (configuration not stated),-3%,0%,3.4µM*,?,?
Cc1ccc(NC(=O)C2C(=O)N(CCO)C3(C)CC2c2ccccc2O3)cc1 (configuration not stated),7%,19%,-1%,?,10%
O=C(NC1CCCC1)O[C@@H]1C(=O)c2cc(Br)ccc2O[C@H]1c1ccc2c(c1)OCO2,.,.,.,2%,.
Cc1ccccc1NC(=O)c1cccc(C(F)(F)F)c1,-2%,3%,-5%,4%,0%
COc1cc(/C=C/c2sc3ccccc3[n+]2CCCS(=O)(=O)[O-])ccc1O,-9%,-3%,13µM*,-43%,-5%
O=C(CCCc1ccccc1)Nc1ccc(Br)cc1F,?,25%,?,.,?
CCOc1ccccc1NC(=O)c1ccc2c(=O)n3c(nc2c1)CCCCC3,11%,4%,?,.,-6%
Cc1nc2ccn(Cc3ccco3)c(=O)c2cc1C(=O)NCc1ccccc1F,.,.,4%,.,.
COc1ccc(-c2cn3cccnc3n2)cc1NC(=O)C(C)Oc1ccccc1 (configuration not stated),-1%,-8%,27µM*,.,-4%
Cc1ccc(NC(=O)CSCc2ccco2)cc1,?,4µM*,15µM*,13µM*,?
CCOc1ccccc1N1CCN(S(=O)(=O)c2cc(C)ccc2OC)CC1,?,2.5µM*,17µM*,.,?
N#Cc1ccc(OC(=O)c2ccc(N=C(N)N)cc2)cc1,.,.,.,12%[9.22 µM],.
Cc1ccc(C(=O)OCC(=O)N2CC(C)CC(C)C2)cc1S(=O)(=O)N1CCOCC1 (configuration not stated),4%,0%,-1%,.,1%
COc1cc(/C=N/Nc2ccc(Cl)c(C(=O)O)c2)ccc1OC(=O)c1ccc(F)cc1,2.8µM*,?,?,.,?
COc1ccc(CCNc2ncnc3c2c(-c2ccccc2)cn3-c2ccc(Cl)cc2)cc1OC,.,.,-4%,.,.
Brc1ccc(-c2nc3ccccn3c2Nc2ccc3c(c2)OCCO3)o1,.,.,13µM*,?,.
Cc1cccc(-c2ocnc2C(=O)Nc2ccccc2C(=O)N2CCCC2)c1,-1%,0%,?,.,-29%
N#C/C(=C(/O)c1ccc(-c2cccc([N+](=O)[O-])c2)o1)c1nc2ccccc2s1,8%,17%,3µM*,2%,-4%
Cc1cccc(Nc2nnc(SCC3CCCCO3)s2)c1 (configuration not stated),4µM*,2.8µM*,5.4µM*,20µM*,12%
CCN(CC)S(=O)(=O)c1ccc2c(c1)nc(CN(C)C(=O)Nc1cccc(Cl)c1)n2C,.,.,0%,.,.
O=C(COc1cccc(Cl)c1Cl)Nc1ccc2c(c1)CCC2,-1%,12%,-1%,-7%,-3%
Cc1cc(C)cc(NC(=O)Cn2nnc(C(=O)Nc3cc(C)cc(C)c3)c2N)c1,.,.,-2%,-26%,.
COCCn1c(C)cc(/C=N/NC(=O)c2cc3ccccc3cc2O)c1C,-3%,16%,15µM*,.,1%
COCC(=O)N1CCC2(CC1)CN(c1ccc(-c3ccccc3)cc1)C2,.,.,.,-44%,.
O=C(NCCN1CCCCC1)c1ccc(Cn2c(SCc3ccc(F)cc3)nc3cccnc32)cc1,.,.,8.5µM*,-7%,.
CCOc1cc(/C=N/NC(=O)c2ccc(O)cc2)ccc1Oc1nc(Cl)ncc1F,-1%,1%,-17%,3%,-12%
CCc1ccc(NC(=O)N2CCCCCC2)cc1,2.2µM*,1.8µM*,13µM*,.,21µM*
